Screens as filed in PubChem BioAssay.
The list is not random: actives were taken first. Their share in the collection is about 11%.
USP28 block: blocks human USP28 ubiquitin-rhodamine cleavage; Q96RU2; purified USP28, Ub-rhodamine cleavage fluorescence, 30 min; inhibition, % at 25 µM; 47,000 compounds, 3% hits
USP30 block: human USP30 deubiquitinase inhibition; Q70CQ3; purified USP30, Ub-rhodamine cleavage fluorescence; inhibition, % at 25 µM; 47,000 compounds, 5.3% hits; AID 1645860
USP17 inh: inhibitors of human USP17 deubiquitinase; 47,000 compounds, 6.5% hits; A8MUK1; purified USP17, Ub-rhodamine cleavage fluorescence, 3 h; inhibition, % at 50 µM; AID 1645855
Target sequence (A8MUK1 whole entry, looked up): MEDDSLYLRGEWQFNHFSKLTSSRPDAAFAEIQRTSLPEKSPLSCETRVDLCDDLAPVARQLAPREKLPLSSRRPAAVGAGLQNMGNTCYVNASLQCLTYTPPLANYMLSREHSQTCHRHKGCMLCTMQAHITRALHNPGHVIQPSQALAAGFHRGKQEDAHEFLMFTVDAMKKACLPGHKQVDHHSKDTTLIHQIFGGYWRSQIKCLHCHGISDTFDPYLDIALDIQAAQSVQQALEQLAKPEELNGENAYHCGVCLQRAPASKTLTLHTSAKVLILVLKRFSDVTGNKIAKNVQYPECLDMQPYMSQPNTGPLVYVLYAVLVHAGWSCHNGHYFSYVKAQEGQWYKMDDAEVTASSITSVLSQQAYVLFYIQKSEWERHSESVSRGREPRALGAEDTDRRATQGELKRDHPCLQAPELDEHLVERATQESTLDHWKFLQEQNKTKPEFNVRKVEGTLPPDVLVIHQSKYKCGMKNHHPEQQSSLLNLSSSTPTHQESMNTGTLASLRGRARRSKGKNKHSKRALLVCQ
Of the large screens only hits and unclear results are named; the others gave an inactive call. Rule as the data show it: active = inhibition above about 30%; inactive = the rest.

COc1ccc(-c2cc(C(C)=O)c(C)n2CCC(=O)Nc2ccc(OC)cc2OC)cc1	USP30 block 81.5, USP17 inh 33.5
COc1ccc2c(c1)[nH]c1c(=O)n(Cc3ccccc3)cnc12	USP30 block 73, USP17 inh 71
COc1ccc(NC(=O)COc2cc(C)nc(-c3ccc(C)cc3)n2)c(OC)c1	USP30 block 57.5, USP17 inh 62.9
Cc1oncc1CN1CCN(C(=O)c2n[nH]c3c2CCCC3)CC1	none
O=C(CCCCn1c(=O)c2ccccc2n(CC(=O)Nc2ccc(F)cc2)c1=O)NCCc1ccccc1	USP17 inh 46.7
Cc1ncncc1C(=O)N1CCCC(c2ncc(Cc3ccccc3F)o2)C1 (stereo not drawn)	none
CCc1ccc2nc(N(CCCn3ccnc3)C(=O)c3cccs3)sc2c1	USP30 block 46.0 (no result: USP17 inh)
COc1ccc(Cl)cc1NC(=O)CSc1nnc(-c2ccoc2C)o1	none
CNc1nc2c(c(=O)n1Cc1ccccc1)CN(C(=O)Nc1ccccc1)CC2	none
CN1[C@@H](CCC(=O)Nc2ccccc2)CNC(=O)[C@@H]2[C@H]1CCN2CC1CC1	none
N#Cc1ccc(-c2ccncc2)[nH]c1=O	none
COc1ccc(C)cc1NC(=O)NCCc1cn(C)c2ncccc12	none
c1ccc(-c2nnc3ccc(SCc4cccnc4)nn23)nc1	none
Cc1cccc(C(=O)NCc2nc3ccccc3n2Cc2ccccc2C)c1	USP17 inh 59
CN1CC(=O)N(C2CCNC2)Cc2c(NC3Cc4ccccc4C3)ncnc21 (stereo not drawn)	USP17 inh 50
O=C(N[C@@H]1C[C@@H](Oc2cccc(F)c2)[C@H](O)[C@H]1N1CCOCC1)C1CCOCC1	none
O=C(CCCn1c(=O)c2ccccc2n(CC(=O)NC2CCCC2)c1=O)NC1CCN(Cc2ccccc2)CC1	none
COc1cc2c(cc1OC)CN(c1ncnc3sccc13)CC2	none (no result: USP28 block, USP30 block)
CS(=O)(=O)c1cccc(N2CCN(Cc3cccnc3)C2=O)c1	none
O=c1c2[nH]c3ccc(Br)cc3c2ncn1CCN1CCNCC1	USP30 block 40, USP17 inh 38
Cc1nn(-c2ccccc2)c(C)c1C(=O)OCC(=O)Nc1cccc2ccccc12	none
O=C(CSc1nnc2n1CCCCC2)Nc1ccc2[nH]c(=O)[nH]c2c1	USP28 block 33.0, USP17 inh 68.1
CNc1nc2c(c(=O)n1-c1ccccc1)CCN(C(=O)c1ccc3ccccc3c1)C2	USP30 block 43
COc1ccc(C2CC(=O)c3cnc(N4CCc5ccccc54)nc3C2)cc1 (stereo not drawn)	none
O=C(Cn1c(=O)c2sccc2n(CC(=O)OCc2ccccc2)c1=O)NCc1ccccc1Cl	none
O=C(Nc1ccccc1C(=O)OCc1cc(=O)n2ccsc2n1)c1ccc(F)cc1	none
CC(OC(=O)c1c2c(nc3ccccc13)CCCC2)C(=O)Nc1ccc(Cl)cc1Cl (stereo not drawn)	USP17 inh 30.5
O=C(C1CCCN(Cc2cccc(Cl)c2)C1)N1CCC(Cc2ccccc2)CC1 (stereo not drawn)	none
O=C(c1snc2c(=O)n(Cc3ccccc3)c(=O)[nH]c12)N1CCCC1	none
O=C(NNC1=NC2(CCCC2)Cc2ccccc21)c1cccnc1	USP30 block 32
N#Cc1ccc(NC(=O)Nc2ccc(OCc3ccccc3)cc2)cc1	USP17 inh 34.5
O=C(NCc1ccccc1)[C@H]1C[C@@H]2CN(S(=O)(=O)C3CC3)C[C@H]1O2	none
Cc1ccccc1CN1C[C@H]2CN(C(=O)C(C)C)C[C@H]21	none
O=C(NC(Cc1ccccc1)c1nc2ccccc2[nH]1)c1ccc(-n2cnnn2)cc1 (stereo not drawn)	none
COc1ccc(-c2nc3ccccc3c3nnc(SCC(=O)NC4CC4)n23)cc1	none
O=C(OCC(=O)N1CCCCCC1)c1ccc2[nH]c3c(c2c1)CCCC3	none
COc1cccc(NC2=NS(=O)(=O)c3ccccc32)c1	USP30 block 41.3, USP17 inh 40.8
COc1ccc(C(=O)NC(Cc2ccccc2)c2nc3ccccc3[nH]2)c(OC)c1 (stereo not drawn)	USP17 inh 71
O=C(Cn1cc(NC(=O)c2ccc3nc[nH]c3c2)cn1)NC1CCCC1	none
O=C(NCc1ccco1)c1ccc2c(=O)n(Cc3ccco3)c(=O)[nH]c2c1	USP17 inh 40.2
COc1ccc(NC(=O)C(C)n2c(=O)cc(-c3ccccc3)c3c(C)nn(C)c32)cc1OC (stereo not drawn)	USP30 block 31
O=C(c1cc(F)ccc1Br)N1CCN(Cc2cc(=O)n3ccccc3n2)CC1	none (no result: USP17 inh)
COc1ccccc1C(=O)N1CCN(c2nc(-c3ccc(Cl)cc3)no2)CC1	none
COc1ccc(C(CNC(=O)c2cc(=O)[nH]c3ccccc23)N2CCCC2)cc1 (stereo not drawn)	none
Nc1c(-c2ccccn2)nsc1C(=O)N1CCN(c2ccccc2)CC1	none
Cc1ccc(NC(=O)Cn2cncc(-c3nc(-c4ccccc4)cs3)c2=O)cc1F	none
CCOC(=O)c1c(C)nc2n(Cc3ccccc3)c3ccccc3n12	USP30 block 60.5
CN(C1CCCCC1)S(=O)(=O)N1CCCC(C(=O)NCc2cccc(Cl)c2)C1 (stereo not drawn)	USP30 block 42.1
CNc1nc(C)nc2c1oc1ccccc12	none (no result: USP28 block, USP30 block)
O=c1c2ccsc2nc2n1CCN(Cc1cccc(F)c1F)CC2	none
O=C(c1ccc(CN(c2ccccc2)S(=O)(=O)c2ccccc2)cc1)N1CCOCC1	none
O=C(Nc1ccc2nc3n(c(=O)c2c1)CCCC3)c1ccc2c(c1)OCO2	none
CC1=CC2=NC(=O)CC(C)(C(=O)NCCCc3ccccn3)N2C=C1 (stereo not drawn)	none
COc1cc(NC(=O)Nc2ccc3nc4n(c(=O)c3c2)CCCC4)cc(OC)c1	none
Cc1ccn2c(=O)cc(COc3cccc(NC(=O)COc4ccccc4C)c3)nc2c1	none
CCN(Cc1ccccc1)C(=O)Cn1c(N2CCCC2)nc(C)cc1=O	none
O=C(O)CCSc1nnc(-c2ccc(O)cc2)n1Cc1ccccc1	none
O=c1[nH]c(-c2cccnc2)nc2c1CCN(Cc1[nH]c3ccccc3c1Cl)C2	none
CN(C(=O)c1ccc(N2CCCCS2(=O)=O)cc1Cl)c1ccccc1	none
CC(C)=CCCC(C)(O)[C@H]1CC[C@]2(C)[C@@H]1CC[C@@H]1[C@@]3(C)CC[C@H](O)C(C)(C)[C@@H]3CC[C@]12C (stereo partly drawn)	none
COC(=O)CCSc1nc2cc(OC)c(OC)cc2c(=N)n1Cc1cccc(C(F)(F)F)c1	none
COc1ccc(NC(=O)Cn2c(=O)n(CCCC(=O)NCCc3ccc(OC)c(OC)c3)c(=O)c3ccccc32)cc1Cl	none
CC(C)c1nc(N2CCCC2=O)sc1C(=O)Nc1ccc(F)cc1	USP28 block 31.8
CN(C1CCCCC1)S(=O)(=O)N1CCCC(C(=O)NCc2ccccc2Cl)C1 (stereo not drawn)	none
Cc1ncoc1C(=O)N1CCCCC1c1ncc(Cc2cccc(F)c2)o1 (stereo not drawn)	none
O=C(/C=C/c1ccc2c(c1)OCO2)Nc1nc2c(s1)COCC2	USP17 inh 65
COc1cccc(C(=O)Nc2nc3ccc(S(=O)(=O)N4CCOCC4)cc3s2)c1OC	USP17 inh 47.4 (no result: USP28 block, USP30 block)
CCOc1ccc(NC(=O)Cn2c(=O)n(CCCCC(=O)NCCc3ccccc3)c(=O)c3ccccc32)cc1	none
CC(C)c1cccc(OCCOCCN2CCNCC2)c1	USP28 block 48
Cc1c(C)n(-c2cccnc2)c2ncnc(NCCO)c12	none
Cc1ccc(NC(=O)c2c3c(nc4ccccc24)CCCCC3)c(C)c1	USP30 block 34.9, USP17 inh 74.5
CCCCC/C=C/c1c(O)cc(CC=C(C)C)c(O)c1C=O	none
Cc1nc(N2CCCCC2)cc(N2CCN(C(=O)c3cccs3)CC2)n1	none
CSc1nc(N2CCCC2)c2sccc2n1	USP17 inh 40
